Measured values reported in PubChem BioAssay AID651718 (The Scripps Research Institute Molecular Screening Center, 2012).
About 2,700 (0.75%) of roughly 360,000 compounds were called active. For the sample, actives were picked, then their nearest neighbours and some compounds at random. Values without a mark were called inactive. No stated cut-off is given here; in the data, active means inhibition above about 4.5%; inactive means the rest.

Tested on: Methionine sulfoxide reductase A (Bos taurus)
Assay: inhibition of methionine sulfoxide reductase A – biochemical, absorbance, bovine, HTS, primary screen (AID 651718);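 further: 0% = vehicle wells with enzyme and 100% = reference inhibitor wells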
Conditions: purified bovine MsrA, absorbance read-out; at 15.5 µM; active compounds read high

SMILES | inhibition
CSc1nc(N(C)NC(=O)c2cccc(C)c2)c2ccccc2n1 | 0.74%
C/C(=N\Nc1ccc(S(N)(=O)=O)cc1[N+](=O)[O-])c1cccs1 | 4.74% (active)
NC(=O)c1ncn([C@@H]2O[C@H](C(=O)O)[C@@H](O)[C@H]2O)n1 | 0.08%
CC(=O)N1N=C(c2ccccc2)OC1c1cccnc1 (stereo not drawn) | 0.4%
Cc1c(C(=O)OC(C)C)sc(NC(=O)c2cccnc2)c1C#N | 0.08%
COc1ccc(/C=N/n2nnnc2N)cc1OC | 4.82% (active)
Cc1ccc(S(=O)(=O)Nc2nc(C)cc(-n3nc(C)cc3C)n2)cc1 | -0.42%
O=[N+]([O-])c1ccccc1/C=N/n1c(COc2ccccc2)n[nH]c1=S | 0.65%
COc1cccc(/C(C)=N/Nc2ncc(Cl)cc2Cl)c1 | 5.21% (active)
COc1ccccc1-c1n[nH]c2c1[C@H](C)CC[C@H]2C(C)C | 12.6% (active)
O=C(COC(=O)CCC(=O)c1cccs1)NCc1ccco1 | -1.07%
Cc1ccc(NC(=O)/C(=C\c2ccccc2)NC(=O)c2ccco2)cc1 | 1.7%
CC(C)CC(CCc1ccccc1)OS(N)(=O)=O (stereo not drawn) | 0.27%
O=C(N[C@H](Cc1ccccc1)C(=O)N1CCCN(Cc2cccs2)CC1)[C@H]1O[C@@H](n2ccc(=O)[nH]c2=O)[C@H](O)[C@@H]1O | 0.08%
O=C(NN=Cc1ccco1)C(=O)Nc1ccc(Cl)c([N+](=O)[O-])c1 | -0.74%
CCCOC(=O)c1cc2ccccc2oc1=O | 13% (active)
CC(C)Oc1c(Br)cc(Br)cc1/C=N/NC(N)=S | 6.79% (active)
CCC(C(=O)OC)n1cnc2scc(-c3ccc(C)cc3)c2c1=O (stereo not drawn) | 2.62%
CC1(C(=O)NS(=O)(=O)c2cccc(OC(F)F)c2)CCN1C(=O)C1CC1 (stereo not drawn) | 0.29%
Cc1ccc2nc(-c3ccc(CN4CCC(n5cc(-c6ccccc6)[nH]c5=O)CC4)cc3)c(-c3ccccc3)nc2c1 | 1.47%
CC1(C(=O)N/N=C/c2cc3c(cc2Br)OCO3)CC1(Br)Br (stereo not drawn) | 2.89%
COc1ccc(C2=NS(=O)(=O)N(C)C(C(=O)N(C)Cc3ccccc3)=C2)cc1 | 3.53%

SMILES | inhibition
CCCCN(C(=O)COc1ccc(NC(C)=O)cc1)C1CCS(=O)(=O)C1 (stereo not drawn) | -0.22%
COc1cc(/C=N/NC(=O)Nc2ccccc2)ccc1OCCOc1ccccc1C | 0.83%
CNC[C@H](CC1CCCCC1)NC[C@H](NCCC1CCCC1)[C@H](C)O | 0.32%
COC(=O)[C@]12C[C@H](CC(=O)NCCCCc3ccccc3)C(=O)N(Cc3ccc4c(c3)OCO4)C1=C[C@H](C(C)(C)C)O[C@@H]2C | 1.75%
CC(=O)C1=C(O)C(=O)N(c2ccc(Br)cc2)C1c1ccc([N+](=O)[O-])cc1 (stereo not drawn) | 3.13%
Cc1c(C(=O)NNC(=O)c2ccncc2)oc2ccccc12 | 0.46%
O=C(Nc1ccc(C(=O)O)cc1)/C(=C\c1ccccc1)NC(=O)c1ccc(Br)cc1 | -0.28%
COc1cccc(-c2ccc(SCC(=O)N3CCN(c4ccccc4)CC3)nn2)c1 | -0.38%
Nc1nnnn1/N=C/c1cccc(Br)c1 | 0.5%
CC(C)CNc1cccc2c1S(=O)(=O)N[C@H](CC(C)C)CO2 | 2.13%
COc1ccccc1/C=C1\SC(=O)N(CCC(=O)N(C)C2CCS(=O)(=O)C2)C1=O (stereo not drawn) | 1.66%
Cc1ccc(N2C(=O)C3C4C=CC(CC4)C3C2=O)cc1Br (stereo not drawn) | -0.75%
Cc1[nH]nc2c1C(c1ccc(Br)cc1)NC2=O (stereo not drawn) | 0.64%
CC[C@H](C)[C@H]1CNC(=O)C(=O)N1CC1CCN(CCc2ccc(OC)c(OC)c2)CC1 | -0.53%
Cc1cccc(-n2c(N)c(C(=O)N3CCN(C)CC3)sc2=S)c1 | 2.37%
Cn1ccs/c1=N\S(=O)(=O)c1ccc(C(C)(C)C)cc1 | -0.4%
C=CCN=C1NC(c2ccccc2)C(C(=O)OC)=C(C)N1Cc1ccc(C(F)(F)F)cc1 (stereo not drawn) | -1.03%
O=C(Nc1cccc(F)c1)[C@@H]1CCCN1 | 0.99%
CCn1cc(/C=C(\NC(=O)c2ccc(C)cc2)C(=O)NCCN2CCOCC2)c2ccccc21 | 4.67% (active)
CCN(c1ccccc1)S(=O)(=O)c1ccc2[nH]c(=O)[nH]c2c1 | 2.53%
CCN1C(=O)N[C@@H](CCc2ccccc2)C(C(=O)OC)=C1C | 0.27%
COc1ccccc1CC1(C)C(=O)Nc2ccc(OC(F)(F)F)cc21 (stereo not drawn) | -0.13%

SMILES | inhibition
CC1CCCCN1S(=O)(=O)c1ccc(C(=O)Nc2nnc(-c3cccs3)o2)cc1 (stereo not drawn) | 4.79% (active)
Cc1nc2nc(SCC(=O)Nc3cccc(F)c3)[nH]c2cc1Br | -0.88%
COc1ccc(C2/C(=C(/O)c3ccccc3)C(=O)C(=O)N2c2ncccn2)cc1OC (stereo not drawn) | 1.66%
COC(=O)Cc1nnn2c1[C@H](C)[C@H](c1ccccc1Br)OCC2 | 0.32%
O=C(COC(=O)COc1cc(Cl)c(Cl)cc1Cl)NC1CC1 | 3.33%
COC(=O)c1cc2c(c3c4ccccc4n(S(=O)(=O)c4cccc(C)c4)c13)C(=O)N(Cc1ccccc1)C2 | 0.16%
COCCN(CCOC)S(=O)(=O)NC[C@H]1O[C@@H](n2cnc3c(N)ncnc32)[C@H](O)[C@@H]1O | -0.9%
CCOC(=O)C(C)n1cnc2c(nnn2-c2ccc(F)cc2)c1=O (stereo not drawn) | -0.86%
COC(=O)Cc1nnn2c1[C@H](C)[C@@H](OC)c1cc(Br)ccc1-2 | 0.56%
CCN(CC)CCn1c(N)c(S(=O)(=O)c2ccccc2)c2nc3ccccc3nc21 | 0.85%
COc1ccc(S(=O)(=O)Nc2ccc3c(c2)C(=O)N([C@H](C)CO)C[C@H](C)[C@@H](CN(C)C)OCCCC[C@H](C)O3)cc1 | 0.52%
CCCCCCCCN1C(=O)[C@@H](CC(=O)N2CCN(C(=O)OCC)CC2)C[C@@]2(C(=O)OC)C1=C[C@H](C1CCCC1)O[C@@H]2C | 0.48%
Cc1cc(C)nc(NC2=NCC(=O)N2c2ccc(Cl)cc2)n1 | 3.92%
COc1ccccc1C(=O)N/C(=C/c1ccc2c(c1)OCO2)C(=O)Nc1cccc(C(=O)O)c1 | 5.04% (active)
COc1ccc(/C=N/Nc2ncnc3sc4c(c23)CCCC4)cc1O | 4.5%
CN1CCNC(=O)C1CC(=O)NCCC1=CCCCC1 (stereo not drawn) | 2.03%
COC(=O)C1=C(C)N(Cc2ccccc2C(F)(F)F)C(=NCc2ccc(OC)cc2)NC1c1cccc(C(F)(F)F)c1 (stereo not drawn) | -3.43%
COc1ccc(/C=C2\SC(=O)N(CCC(=O)NC3CCS(=O)(=O)C3)C2=O)cc1 (stereo not drawn) | 7.15% (active)
CC(C)OP(=O)(OC(C)C)C(Nc1ccccc1)c1cccc([N+](=O)[O-])c1 (stereo not drawn) | 1.56%
O=C(O)c1ccc(NN=CC2=C(N3CCOCC3)/C(=C/c3ccccc3)CC2)cc1 | 2.43%
Cc1ccc(C(=O)Nc2ccccc2-c2ccccc2)cc1S(=O)(=O)Nc1ccccc1 | 4.76% (active)
NC(=S)NN=Cc1ccc(OC(=O)COc2cc(Cl)c(Cl)cc2Cl)cn1 | 4.84% (active)

SMILES | inhibition
CC(=O)Nc1ccc(/C=N/NC(=O)c2cccs2)cc1 | 5.38% (active)
CCOC(=O)/C=C/c1ccccc1O | 1.24%
C=CCN=C1NC(c2cccc(C(F)(F)F)c2)C(C(=O)OC)=C(C)N1C (stereo not drawn) | -0.08%
Cc1cc(C(=O)NNC(=S)NC(C)c2ccccc2)cs1 (stereo not drawn) | 0.13%
COC(=O)[C@]12C[C@H](CC(=O)NCc3ccccc3)C(=O)N(CCC3=CCCCC3)C1=C[C@H](C(C)(C)C)O[C@@H]2C | 0.95%
CCn1cnc2scc(-c3ccc(C)c(C)c3)c2c1=O | 0.83%
O=C(Cc1ccccc1)Nc1ccc(NC(=O)c2cccnc2)cc1 | -0.64%
Cc1cc(Cl)ccc1OCc1nc(-c2ccncc2)no1 | 0.44%
CN1CCCCC(NC(=O)C(C)(C)C)C1=O (stereo not drawn) | 0%
COCCNC(=S)N(C)[C@H]1C[C@H]2c3[nH]c4ccccc4c3CCN2C[C@H]1[C@H](C)O | 0.16%
CCc1ccc(C2=CC(=O)CC(C)(C)C2=O)cc1 | 0.09%
CCOc1cc(/C=N/NC(=O)c2ccc(CSc3nncn3C)cc2)ccc1OCC(=O)N1CCOCC1 | 4.92% (active)
Nc1nc2c(ncn2[C@@H]2O[C@H](C(=O)N[C@@H](Cc3ccccc3)C(=O)NCc3ccccc3)[C@@H](O)[C@H]2O)c(=O)[nH]1 | -0.25%
Cc1cc2c(=O)n(CC(=O)NCC(=O)Nc3ccc(C(C)C)cc3)cnc2s1 | -2.15%
CCCN(CC(=O)Nc1ccccc1OC)C(=O)CCC(=O)c1ccc(F)cc1 | -0.69%
COC(=O)Cn1cnc2scc(-c3ccc(C)c(C)c3)c2c1=O | 4.6% (active)
Cc1c(Cl)c([N+](=O)[O-])nn1Cc1ccc(C(=O)N/N=C\c2cc(Cl)ccc2O)o1 | 0.28%
O=C(NCCc1nnc2ccc(SCC(=O)N3CCOCC3)nn12)c1ccccc1 | -0.18%
Cc1ccc(-c2ccc(/C=C(\C#N)C(N)=S)o2)c([N+](=O)[O-])c1 | 10.9% (active)
CCOc1ccc2[nH]c(C(=O)N/N=C/c3cccc(OC)c3OC)cc2c1 | 5.19% (active)
COc1ccccc1-c1ccc([C@@H]2C[C@H]3[C@H](CON3C)CN2S(=O)(=O)c2cc(Cl)cc(Cl)c2)cc1 | -0.24%
CCc1nnc(NC(=O)/C=C/c2ccc(C)o2)s1 | 5.52% (active)
